Shown are actives, neighbours in structure and some others; about 3.5% of the full set was active somewhere.
FBW7 act – human FBW7 E3 ligase activation, primary screen. Q969H0. AlphaScreen FBW7–phospho-cyclin E peptide binding, activator screen. normalized activity (activation), % at 26.1 µM. actives 0.13% (n = 650,000); in the data active = normalized activity above about 1.9%;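 also: purified mutant Fbw7 with reduced substrate affinity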
MITF inh – human MITF inhibition, primary screen. AlphaScreen MITF homodimerization, bead proximity signal. inhibition, % at 2.6 µM. actives 0.91% (n = 650,000); in the data active = inhibition above about 50%
TEAD-YAP block – TEAD-YAP interaction inhibition; HEK-TIYL cells, TEAD-Gal4/YAP UAS-luciferase luminescence; inhibition, % at 9.12 µM; actives 1.4% (n = 640,000); AID 1259422; in the data active = inhibition above about 32%
GPR151 activ – activators of human GPR151 | Q8TDV0 | PathHunter beta-arrestin GPR151 cells, luminescence | activation, % at 11.2 µM | actives 1% (n = 650,000); in the data active = activation above about 4.9%
Hits are given with their value; – = inactive.

SMILES	FBW7 act	MITF inh	TEAD-YAP block	GPR151 activ
CNC(=O)C1Cc2ccccc2N1C(=O)Nc1ccc(F)cc1 (configuration not stated)	–	–	–	–
COc1cccc(/C=C2\Oc3ccc(O)cc3C2=O)c1O	–	–	96.7	–
CCCCCCCC1CCc2nc(-c3ccc(F)cc3)ccc2C1 (configuration not stated)	–	–	–	–
Oc1c(C(c2ccncc2)N2CCOCC2)ccc2cccnc12 (configuration not stated)	–	90	71	–
Cc1ccc2c(c1)C1C=CCC1C(C(=O)O)N2 (configuration not stated)	–	70	–	–
COc1ccc(-c2nc(NCCOc3ccccc3)c3ncn(-c4ccsc4)c3n2)cn1	–	–	–	–
CC(=NCc1cccnc1)c1c(C)[nH]n(-c2nc3ccccc3s2)c1=O	–	–	42	–
O=[N+]([O-])c1cccc(/C=N/c2c(-c3ccco3)nc3ccccn23)c1O	–	–	–	–
Cc1ccc(N2C(=O)c3cccc([N+](=O)[O-])c3C2=O)c(C)c1	–	–	–	–
O=C(NC(Nc1ccc(Cl)cn1)C(Cl)(Cl)Cl)OCC1CCCO1 (configuration not stated)	–	–	–	–
O=C(Nc1cnc2ccccc2c1)c1ccc([N+](=O)[O-])cc1Cl	–	–	49.5	–
CC1=NS(=O)(=O)c2ccccc2N1	–	–	–	–
O=C1NC(=O)C(CCCc2ccccc2)(C2CCN(C(=O)Cc3cccs3)CC2)N1 (configuration not stated)	–	–	–	–
COc1ccc(NCc2ccc(O)c3ncccc23)cc1	–	73.3	–	–
Cc1ccc(-c2nnc3n2N=C(c2ccc(O)c(O)c2)CS3)cc1	–	–	59	–
CCNc1ccc(C(=O)N/N=C(\C)c2cccs2)cc1[N+](=O)[O-]	–	–	50	–
COc1ccc(C2=CC(c3cc(OC)c(OC)c(OC)c3)n3ncnc3N2)cc1OC (configuration not stated)	–	–	54	–
Nc1cc(N=Cc2c(O)[nH]c(=S)[nH]c2=O)ccc1O	–	91.7	–	–
COC(=O)c1c(NC(=O)/C=C/C(=O)O)sc(C)c1-c1cc(C)ccc1C	–	–	42	–
COc1ccc(C(=O)NNC(=O)c2ccccn2)cc1	–	–	94	–
Cn1c(=O)cc(N2CCCCC2)n(Cc2cccc(C(F)(F)F)c2)c1=O	–	–	–	–
COc1ccc(/C=N/Nc2nc3ccccc3s2)cc1	–	–	34	–
Fc1cc(-c2nc(Nc3cccc(CN4CCCC4)c3)ncc2F)cc(N2CCOCC2)c1	–	–	93.3	–
Fc1ccc(-c2ccc(SCc3cccnc3)nn2)cc1	–	–	–	–
O=C1C=C(NCc2ccccc2)c2ccccc2C1=O	–	–	50.7	–
SMILES	FBW7 act	MITF inh	TEAD-YAP block	GPR151 activ
O=C(COc1ccccc1)Nc1ccc(N2CCC(NCc3cccs3)CC2)cc1	–	–	–	–
COc1cccc(/C=N/NC(=O)c2cccs2)c1	–	–	–	–
CCOC(=O)c1sc(NC(=O)c2ccccc2)nc1C	–	–	–	–
CS(=O)(=O)c1ccc2nc(NC(=O)c3cc(Cl)ccc3[N+](=O)[O-])sc2c1	–	–	40	–
Cc1csc(NC(=O)CSc2nc3c(C)ccc(C)c3cc2C#N)n1	–	–	–	–
O=C(Nc1cc([N+](=O)[O-])ccc1F)c1cccc(Br)c1	–	–	–	–
CCC(C)(C)n1nnnc1CN1CCC(c2nc3ccc(Cl)cc3[nH]2)CC1	–	–	35	–
COc1ccc(-c2noc(Cc3ccc(Cl)cc3)n2)cc1	–	–	–	–
N=C1S/C(=C\c2ccc(F)cc2)C(=O)N1c1nccs1	–	–	–	–
CCc1cccc(C)c1NC(=O)c1cc(S(=O)(=O)N2CCOCC2)ccc1F	–	–	–	–
COc1cc(NC(=O)c2cccc(-c3ccc(C(N)=O)cc3)n2)cc(OC)c1OC	–	–	35	–
NC(=O)c1c(NC(=O)c2cccc(Br)c2)sc2c1CCCC2	–	–	47.1	–
O=[N+]([O-])c1ccc(OCCN2CCCCC2)cc1	–	–	–	–

Screens (PubChem)
